Sensor-assay potency score (higher = more potent) data for 15 sequences are collected here from the OligoGym collection.
Note: reference of the scale not given here.

One test concerns the target TNK1. Nature of the test: pooled miR-30 sensor sort-seq; sequence = guide strand. The settings on record: shRNA.
In turn, TTTCTGTCTCCATCTATGCTTC yielded a sensor-assay potency score (higher = more potent) of -0.886.

TAGTGGGCAGACTAGATCCTTC showed a sensor-assay potency score (higher = more potent) of -0.841.

The sequence TAGTGCTGTCTGGCACTCCTGG showed a sensor-assay potency score (higher = more potent) of -1.01.

Regarding TTGCCTTCTTTCTGTCTCCATC, the sensor-assay potency score (higher = more potent) is -1.2.

For TTCAGAGCTTCGGACAGTCTGC, the sensor-assay potency score (higher = more potent) is -0.64.

The next test deals with TNKS2. The description is as above. The settings on record: shRNA.
The sequence TTATGCTAAAATCTACTCCTGG yielded a sensor-assay potency score (higher = more potent) of 0.0124.

TTTCTTGTTACAAACCTTCTGA returned a sensor-assay potency score (higher = more potent) of 0.0757.

TTACAGTTTCGACATCTCCAGC returned a sensor-assay potency score (higher = more potent) of -0.869.

On to TATACTTTATTAGTAGAGCTGC, for which the sensor-assay potency score (higher = more potent) is 0.192.

With TTTTGATTCGAGTAACATCAGC, the sensor-assay potency score (higher = more potent) is -1.09.

Take TTCCACTTGAACTAACTACTGA: the sensor-assay potency score (higher = more potent) amounted to 0.487.

Sequence TAGTTTCTTGTTACAAACCTTC registered a sensor-assay potency score (higher = more potent) of -0.305.

Consider TTACTCTGTTATATCCTGCTGC, for which the sensor-assay potency score (higher = more potent) is 0.643.

Consider TTTAATTGCAGCTTCATGGAGA, for which the sensor-assay potency score (higher = more potent) was determined as 0.599.

The sequence TAAATTTCCATAAATCAGCTAC registered a sensor-assay potency score (higher = more potent) of 0.246.
